SARS PLP yeast = qHTS of Yeast-based Assay for SARS-CoV PLP | S. cerevisiae expressing SARS-CoV PLpro, growth rescue | Potency, µM (titrated, usually from 32.9 µM), hits mostly activators | hit rate 0.19% among 330,000; calls by dose curve; note: nearly all actives have a fitted effect of over 55% in size
LmPK inhibitor = qHTS Assay for Inhibitors of Leishmania Mexicana Pyruvate Kinase (LmPK); Q27686; purified LmPK, Kinase-Glo ATP luminescence, 1 h; Potency, µM (titrated, usually from 57.5 µM), actives largely listed as inhibitors; hit rate 0.37% among 290,000; AID 1721, 2009
Target sequence (Q27686 whole entry, looked up): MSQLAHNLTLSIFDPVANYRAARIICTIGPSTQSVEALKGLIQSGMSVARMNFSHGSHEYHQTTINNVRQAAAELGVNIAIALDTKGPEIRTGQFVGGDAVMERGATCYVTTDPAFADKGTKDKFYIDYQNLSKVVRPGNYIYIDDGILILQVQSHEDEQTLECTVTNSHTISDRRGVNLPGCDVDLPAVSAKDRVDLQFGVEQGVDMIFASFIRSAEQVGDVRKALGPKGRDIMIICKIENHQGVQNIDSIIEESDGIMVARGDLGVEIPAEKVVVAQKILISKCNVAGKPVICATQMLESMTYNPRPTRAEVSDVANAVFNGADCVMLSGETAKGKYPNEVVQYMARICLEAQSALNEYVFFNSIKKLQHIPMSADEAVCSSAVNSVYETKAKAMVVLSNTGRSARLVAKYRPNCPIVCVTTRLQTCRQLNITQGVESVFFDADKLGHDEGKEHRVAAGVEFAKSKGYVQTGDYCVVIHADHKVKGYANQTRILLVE
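Purified LmPK (0.1 nM) with 0.5 mM PEP and 0.1 mM ADP in imidazole buffer pH 7.2 with MgCl2/KCl, 1 h at room temperature. ATP formed was read by luciferase luminescence and normalized to no-enzyme and uninhibited controls.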
TbPYK inhibitor = qHTS of Trypanosoma Brucei Inhibitors | pyruvate kinase (Trypanosoma brucei), Q57TT1 | Potency, µM (titrated, usually from 76.8 µM), most hits filed as inhibitors | hit rate 0.12% among 410,000 | AID 624173, 2012 | TbPYK enzyme, Kinase-Glo Plus ATP luminescence, 45 min; note: nearly all actives have a fitted effect of over 50% in size
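Screened from lowest to highest concentration, compounds were pinned into TbPYK/substrate mixtures, and ADP (130 uM final) was added. Plates sat at room temperature for 45 min prior to Kinase-Glo Plus detection by luminescence.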
Giardia FBPA inh = qHTS Assay for Inhibitors of Fructose-1,6-bisphosphate Aldolase from Giardia Lamblia. A8B2U2. purified Giardia FBPA. Potency, µM (highest dose often 59.6 µM), hits mostly inhibitors. hit rate 0.71% among 290,000; note: nearly all actives have a fitted effect of over 55% in size
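40 nM FBPA preincubated 10 min at RT with compound (up to 57.5 uM final), then substrate plus GAPDH/TPI/NAD/arsenate coupling and diaphorase/resazurin added. Fluorescence read after 20 min at RT, 525/598 nm.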
RE007 growth inh = qHTS Assay for Inhibitors of the HIV-1 protein Vpr; S. pombe RE007 Vpr strain, BacTiter-Glo ATP luminescence, 24 h; Potency, µM (highest dose often 92.2 µM), actives largely listed as inhibitors; hit rate 0.21% among 360,000; active = well fitted falling curve with a large enough effect; inconclusive = small, poorly fitted or top-dose-only effect; inactive = no such curve, though single readings can be large or run the other way; note: nearly all actives have a fitted effect of over 50% in size
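Fission yeast strain RE007, carrying one chromosomally integrated HIV-1 vpr copy, was seeded at OD 0.01 in PMG+AL medium with 23 nL pinned compound. After 24 h at 30 °C and 99% humidity, viability was read by BacTiter-Glo luminescence.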
A number is an active result; . = inactive; ? = inconclusive; / = not tested or not shown; [ ] = another dose, or the depositor's remark. Most compounds without a hit are left out; they make up all but 1.1% or so of the library. Unless noted, calls come from the whole dose curve; as a rule, active = well fitted curve in the direction sought with a large enough effect; inconclusive = small, poorly fitted or top-dose-only effect, or another doubt; inactive = no such curve, though single readings can be large; an effect the other way counts as inactive or inconclusive.

SMILES	SARS PLP yeast	LmPK inhibitor	TbPYK inhibitor	Giardia FBPA inh	RE007 growth inh
COc1ccc(Cc2c(C)nn(-c3nc(C)c(C(=O)Nc4ccc(C)cc4C)s3)c2C)cc1	/	/	.	/	/
CNCc1ccccc1Sc1ccc(O)c(O)c1	.	.	.	2.5µM	.
CCCCCCCCCCCCCCCC[n+]1cccc2ccccc21	.	.	.	.	11µM
Cc1ccc(NC2Sc3ccccc3NC2=O)cc1 (stereo unspecified)	.	.	14µM	.	.
c1ccc([C@H]2CNCc3ccccc32)cc1	/	/	/	.	/
CCCCCCC(=O)N(O)C1CC(=O)N(c2ccc(F)cc2)C1=O (stereo unspecified)	.	.	?	.	6.3µM
CC(=O)N(C)c1ccc(N=Nc2c(C)[nH]n(C(N)=S)c2=O)cc1	.	.	.	.	.
O=c1cnc2cnc(OCc3ccccc3)nc2n1Cc1ccc(F)cc1	/	/	.	.	/
COCC1=C(C(=O)OC(C)OC(=O)OC(C)C)N2C(=O)C(NC(=O)/C(=N\OC)c3csc(N)n3)C2SC1 (stereo unspecified)	/	/	.	/	/
Cc1ccc(CCNC(=O)c2cc3sccc3n2Cc2ccc(F)cc2)cc1	/	/	.	/	/
COc1ccc(OC)c(-c2c3c([nH]c(=S)c2C#N)CCCC3)c1	.	.	?	.	.
N#CCCCS(=O)(=O)c1nnnn1-c1ccc(F)cc1Br	/	/	/	.	/
CC(C)Cn1c2c(c(O)c(C(=O)Nc3ncccc3O)c1=O)CCCC2	.	.	.	7.9µM	.
COc1ccc(N=CC2=C(O)CC(C)(C)CC2=O)cc1	13µM	.	.	.	.
Cn1c(N)c(C(C[N+](=O)[O-])c2ccccc2Cl)c(=O)n(C)c1=O (stereo unspecified)	/	/	.	/	40µM
COc1cc(/C=C2\SC(N)=NC2=O)cc(Cl)c1O	.	.	.	.	.
CCOc1ccc(OCc2cccc(C(=O)O)c2)cc1	.	6.3µM	?	.	?
Cc1ccc(NC(=O)c2nc(S(C)(=O)=O)ncc2N(Cc2ccco2)Cc2ccco2)cc1C	/	/	.	/	/
O=C(NN=Cc1ccc2c(c1)OCO2)c1ccccc1	/	/	.	/	.
COC(=O)c1sc2cccc(F)c2c1S(=O)(=O)N1CCN(c2cccc(C)c2)C(C)C1 (stereo unspecified)	/	/	.	/	/
CCc1ccc(S(=O)(=O)/N=C2/C=C(Sc3ncn[nH]3)C(=O)c3ccccc32)cc1	.	?	?	0.79µM	?
O=C(N=Nc1c(O)[nH]c2ccccc12)c1cccs1	.	16µM	.	.	.
Cc1cc(Br)ccc1NC(=O)CN1C(=O)c2cccnc2Sc2ccccc21	/	/	.	/	/
O=C(OCc1csc(-c2ccccc2)n1)c1cccs1	.	.	.	.	.
N#Cc1c(-c2ccco2)c2c([nH]c1=S)CCCC2	.	.	18µM	?	.
Cc1ccc2c(c1C)-c1c(ccc(C)c1C)C(=O)C2=O	/	/	.	/	45µM
Brc1ccc(-c2noc(C3CCCCC3)n2)cc1	.	.	.	.	.
COc1cccc(NS(=O)(=O)c2ccc3[nH]cc(C(=O)NCCc4ccccc4)c(=O)c3c2)c1	/	/	.	/	/
O=S(=O)(Nc1ccc(O)c2ccccc12)c1cccs1	.	11µM	.	?	.
